Reference: ChEMBL document CHEMBL4888484, “Replenishing the malaria drug discovery pipeline: Screening and hit evaluation of the MMV Hit Generation Library 1 (HGL1) against asexual blood stage Plasmodium falciparum ,using a nano luciferase reporter read-out” (2022)
Among all 4,800 compounds or so, about 420 (8.8%) showed an effect of 50% or more. This is one part of a sample in which strong results are shown more often than they occur.

System: Plasmodium falciparum
Assay: Confirmatory screen in NF54 nanoGlo assay, in single point, at 2uM, 72h
Assay type: functional, Erythrocyte
Settings: timepoint 72 hour

Structure (SMILES)	% Inhibition
Cc1ccc(OCCNc2cc([C@H]3C[C@H](N)C3)nc(C3CC3)n2)cc1C	31%
Cc1ccccc1S(=O)(=O)c1cc2cc(Br)cc(Br)c2nc1N	0%
Cc1ccc(OCCCOc2ccc(CO)nc2)cc1C	3%
Cc1nc2c(Oc3ccccc3)cccc2c2c1CCN2c1ccc(OC(F)(F)F)cc1	-17%
Clc1cccc(CNCCCNc2ccncc2)c1Cl	71%
Cc1nc2c(sc(=S)n2-c2ccc(Cl)c(Cl)c2)c(=O)[nH]1	-2%
Cc1cccc(C)c1NC(=O)C1CCN(S(=O)(=O)c2c(C)nn(-c3ccccc3)c2C)CC1	-6%
COC[C@@H]1CCCN1c1ccc2c(c1)CNCC(=O)N1CC[C@@H](CC(=O)NCCN3CCOCC3)[C@@H](/C=C/CO2)C1	-13%
Cc1cc(C(=O)NCC[C@H](C)n2nc(C)cc2C)c2c(-c3ccc(F)cc3)noc2n1	-9%
CCN(c1ccc(C(=O)N(C)C2(C#N)CCC2)cc1)C(C)C	-3%
Cc1nn(C)c(C)c1OCc1nnc(C2CCC2)n1C	-14%
O=C(c1ccccn1)N1CC(n2cnnc2[C@@H]2CCCO2)C1	-8%
Cc1cc2ncn([C@@H](C)c3nc(-c4cnccn4)cs3)c2cc1C	0%
COc1ccc2[nH]c3c(c2c1)CC(C(=O)O)NC3c1ccc(OC)c(CN2CCN(c3ccccc3F)CC2)c1 (stereo not drawn)	76%
O=C1CCCC1C(c1ccccc1)N(C1=NS(=O)(=O)c2ccccc21)c1ccccc1 (stereo not drawn)	-10%
CN(c1ncc(S(=O)(=O)c2ccccc2)c(N)n1)C1CCCCC1	-9%
COc1c2c(cc3c1[C@@H](C#CCOc1ccccc1)[N+](C)(C)CC3)OCO2	75%
Cn1ccc(NC(=O)c2cccc3ccccc23)n1	-8%
Oc1ccccc1CCN[C@H]1CCc2ccc(F)cc21	98%
CN(C)c1nc(CN2CCC[C@H](c3n[nH]c(-c4ccccc4)n3)C2)ns1	-1%
CC(C)Cn1cc2c(C(F)(F)F)cc(=O)n(CCC(=O)Nc3cc(F)ccc3F)c2n1	1%
C[C@H]1CN(Cc2cc3c(cc2Br)OCO3)CCN1S(C)(=O)=O	-2%
Cc1nnc2ccc(S(=O)(=O)Nc3cc(F)cc(F)c3)cn12	-4%
N#CC1(C#N)C(c2ccc(Cl)cc2)C1(C#N)C#N	11%
CC(C)CC[C@@H](CCNCCN(C)C)c1ccc(Cl)cc1	96%
O=C(NCCc1cc(F)cc(F)c1)C1CC2CCC1C2 (stereo not drawn)	0%

Structure (SMILES)	% Inhibition
COc1ccc(-c2c(-c3cccc(OC)c3)[nH]c3c2c(=O)[nH]c(=O)n3C)cc1	74%
CCc1ccc(NCc2c(OCc3ccc(Br)cc3)ccc3ccccc23)cc1	-11%
CN(C(=O)C1C(C(=O)O)C1(C)C)c1ccccc1OC(F)F (stereo not drawn)	-2%
Nc1cc(Br)c(C(F)(F)F)cc1NC(=O)C(F)(F)F	-11%
C[C@](O)(CCc1ccccc1)C(=O)NCCc1ncc[nH]1	3%
O=C(N[C@H]1CCCc2occc21)c1ccco1	0%
CCOC(=O)c1c(C(F)(F)F)[nH]n2c(C(F)F)nnc12	-3%
Cc1ccc(CNC(=O)c2nc(-c3ccncc3)cs2)o1	7%
O=S(=O)(c1ccc(Cl)cc1)N1CCN(C2CCCC2)CC1	2%
COc1cc(OC)cc(C(=O)Nc2ccc3nc(N4CCC(C)CC4)cc(C)c3c2)c1	47%
COc1cc(C)cc(C)c1S(=O)(=O)N(C)Cc1nnc[nH]1	4%
CNC(=O)CCS(=O)(=O)CCCC(=O)Nc1c(C)cc(C)cc1C	-14%
CC(C)CCn1nnnc1[C@]1(N(C)C)CCCN(C(=O)c2cccn2C)C1	88%
CC(C)(C)OC(=O)NCc1ccccc1O	1%
CC(=O)N1CCc2cc(-c3ccc(C(=O)NCCC(C)C)cc3)ccc21	2%
O=C(NCCc1nnc[nH]1)C1(Cc2ccccc2)CC2CCC1C2 (stereo not drawn)	-9%
CCOC(=O)c1c[nH]c2c(-c3ccccc3)nsc2c1=O	-5%
CCN(CC(=O)Nc1ccccc1OC)C(=O)c1ccc(S(=O)(=O)N2CCOCC2)cc1	10%
Oc1ccc(-c2nnc(-c3ccc(O)cc3)nn2)cc1	51%
Cn1cc(C(=O)NCC2CCN(S(=O)(=O)c3cccs3)CC2)cn1	-2%
Cc1nc2sc(C(=O)Nc3ccc4ccccc4c3)c(N)c2c(C)c1C	2%
CCc1ccc(CS(=O)(=O)NC(=O)c2cn3ccnc3s2)cc1	6%
CC1CN(S(=O)(=O)CC2CCOC2)c2ccc(F)cc2O1 (stereo not drawn)	-2%
COc1cc(NC(=O)c2cccc3c(Br)cccc23)ccc1NC(=O)c1ccccc1Cl	0%
Cc1ccc(C(=O)N2CC(C)CC(C)C2)cc1NCc1ncc[nH]1 (stereo not drawn)	8%
Clc1ccc(C[n+]2ccc(-c3nc4ccccc4o3)cc2)c(Cl)c1	58%

Structure (SMILES)	% Inhibition
COc1nc(N)nc(C(Cl)(Cl)Cl)n1	0%
Cc1cc2c(OC[C@@H](O)CN3CCOCC3)cccc2[nH]1	-13%
Cc1nc(N2CCC(C)CC2)ncc1-c1cc(=O)[nH]c(Nc2ccccc2)n1	-16%
COc1ccc(-n2nnnc2[C@@H](NCCc2c[nH]c3ccccc23)C(C)C)cc1	-1%
Cc1[nH]ccc(=O)c1Cc1c(Cl)cccc1Cl	-16%
COCc1cc(C)n(CC#N)c(=O)c1C#N	11%
CC1CCCC(N2C(=O)c3ccccc3C2NCc2ccccc2)C1C (stereo not drawn)	0%
CC(=O)c1ccc(NC(=O)Cn2c(-c3ccccc3)nc(C)cc2=O)cc1	4%
CCCOc1ccc(Nc2cc(C)nc3ccc(Cl)cc23)cc1	42%
CN(C)C(=O)c1cc2c(s1)CC[C@H](C(=O)NCCN1CCOCC1)C2	6%
COc1cc(C(=O)Nc2ccc3sc(NC(=O)c4cc(OC)c(OC)c(OC)c4)nc3n2)cc(OC)c1OC	56%
COc1ccc(CNCCC2C(C)CN(C)C(C)C2Cc2ccccc2)cc1 (stereo not drawn)	59%
C#CCN(C(=O)c1ccncc1CC)c1nccs1	-10%
CCN(C(=O)CN1C(=O)C(c2ccccc2)=NC12CCC(C)CC2)c1ccccc1 (stereo not drawn)	-9%
COC(=O)c1cccc(C#Cc2cccc(NC(=O)c3cnc(C)cn3)c2)c1	-19%
COC(=O)[C@]1(C)CN(C(=O)NCc2cc(C#N)ccc2F)C[C@H]1C	7%
CC[C@@H](CO)NC(=O)Nc1ccc(Cl)cc1	6%
COc1ccc(S(=O)(=O)N2CCN(Cc3noc(CCC(=O)N(C)Cc4ccccc4)n3)CC2)cc1	-6%
COc1ccccc1CNC(=O)c1nnn(-c2ccc3noc(-c4ccc(Cl)cc4)c3c2)c1C	-1%
COc1ccc(OC)c([C@H](C)NC(=O)N2CCS(=O)(=O)CC2)c1	-3%
CC1C=CC2C(=O)N(CC(F)(F)F)C(=O)C2C1C(=O)N1CCC(Cc2ccccc2)CC1 (stereo not drawn)	-3%
Cc1cc(NC(=O)C(=O)Nc2cnn(CCC(C)C)c2C)n(C)n1	-7%
Clc1ccc(-c2onc3c2CCCC3)cc1	2%
Cc1ccc(O)c(CNCC2(c3ccccc3Cl)CCOCC2)n1	99%
Cc1cc(N)nc(Nc2ccc(Nc3ccccc3)cc2)n1	87%
CC1CC(C)CC2(C1)NC(=O)N(CCC1OCCO1)C2=O (stereo not drawn)	-1%

Structure (SMILES)	% Inhibition
CN([C@H]1CCc2ccccc21)S(=O)(=O)c1ccc2c(c1)CCC2	7%
C[C@H]1CNCCN1C(=O)c1coc2ccccc12	-4%
O=C(CN1CCCCCC1)Nc1ccc(OCc2ccccc2)cc1	0%
Cc1ccc(S(=O)(=O)Cc2nc(-c3ccc(C(=O)NCc4ccccc4C)cc3)oc2C)cc1	-13%
Clc1ccc(Cn2cc(CNCCCn3ccnc3)c3ccccc32)c(Cl)c1	98%
COc1ccc(-c2cc3c(N4CCN(C)CC4)nccn3n2)cc1OC	1%
COc1cccc(C(=O)N2CCC(c3nc(-c4ccc5c(c4)OCO5)no3)CC2)c1OC	-3%
CC1CC(Nc2ncnc3cc(Br)ccc23)CCN1C (stereo not drawn)	96%
CC(C)CNC(=O)N1CCCC[C@H]1c1noc(COc2ccc(F)cc2)n1	-9%
Cc1cn([C@H]2C[C@@H](OC(=O)c3ccccc3)[C@@H](CO)O2)c(=O)[nH]c1=O	-6%
CC(C)[C@H](OC(=O)n1ccnc1)C(=O)OC(C)(C)C	-10%
CCC1(CC)CN(C(=O)c2ccn(C)c(=O)c2)c2ccccc21	2%
Cc1c(C(=O)NCCc2ccc(Cl)cc2)oc2ccc3c(c12)[C@@H](O)CC(C)(C)O3	4%
Cc1ccc[n+](Cc2ccc3ccccc3n2)c1	53%
Cn1nc(C(F)(F)F)cc1B1OC(C)(C)C(C)(C)O1	4%
COc1cccc(-c2cc3c(N4CC=C(c5ccccc5)CC4)nccn3n2)c1	-2%
Cc1nc(Nc2ccc(F)cc2)nc2c1ncn2-c1ccc(F)cc1	-18%
Cc1ccc(C)c(S(=O)(=O)NCCNc2ccc(Nc3ccncc3)nn2)c1	28%
Cc1cc(CN2C(=O)NC3(CCCCC3)C2=O)no1	-4%
Cc1ccc(NC(=O)c2cc[nH]n2)c(C)c1	-18%
NC(=O)C(=O)Nc1ccccc1C(F)(F)F	-8%
Nc1nc(C2CC(N)C2)cc(N2CCC(Oc3ccccc3Cl)CC2)n1 (stereo not drawn)	51%
C[C@@H](C1CC1)N(C1CC1)S(=O)(=O)c1ccc(F)cc1F	-2%
N=C(Cc1ccccc1)NOC(=O)c1cccc2ccccc12	-11%
Cc1cc(=O)[nH]c(-n2nc(C3CC3)cc2NC(=O)C(C)(C)Oc2ccc(Cl)cc2)n1	85%
